In PubChem BioAssay:
“And” between values parts separate entries of the source, which are not always exact repeats. Equal entries are not always repeated. Results filed as inconclusive are left out. The source made the active and inactive calls. Unless noted, cut-off not given; nearly all actives show AC50 up to about 26 µM.

Experiments:
[1] = Cy5 fluorescence interference with SSB-bound oligo, artefact control for HCV NS3 helicase inhibitor project, biochemical, NIH Clinical Collection, E. coli SSB (AID 743268; call rule not given here)
[2] = system: Hepatitis C virus NS3 helicase; test: HCV NS3 helicase inhibitors, primary screen, biochemical, fluorescence polarization, NIH Clinical Collection (AID 743270; call rule not given here); conditions: NS3 helicase binding to Cy5-dT15 DNA, stronger effect = higher value, concentration not given here
[3] = target: Single-stranded DNA-binding protein (Escherichia coli (strain K12)) (UniProt P0AGE0); test: E. coli SSB displacement from DNA, counter-screen for HCV NS3 helicase inhibitor project, biochemical, fluorescence polarization, NIH Clinical Collection (AID 743271; in the data active means inhibition above about 28%); conditions: stronger effect = higher value, concentration not given here
[4] = fluorescence interference in NS3h assay format, artefact control for HCV NS3 helicase inhibitor project, biochemical, NIH Clinical Collection (AID 743272; call rule not given here;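 further: HCV NS3 helicase with a Cy5 labelled single stranded DNA probe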); conditions: fluorescence interference counterscreen, stronger effect = lower value
[5] = growth inhibition of DIPG glioma cells, dose response, cell-based, SU-DIPG-XVII, MIPE5.0, CellTiter-Glo, qHTS (AID 1347060); conditions: SU-DIPG-XVII viability, CellTiter-Glo ATP luminescence;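 on AC50: cells exposed to compound for 48 hours before viability readout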
[6] = growth inhibition of DIPG glioma cells, dose response, cell-based, SU-DIPG-XIII, MIPE4.0, CellTiter-Glo, qHTS (AID 1347061; cut-off not given, nearly all actives have AC50 up to about 37 µM;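 further: cells exposed to compound for 48 hours before readout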); conditions: SU-DIPG-XIII viability, CellTiter-Glo ATP luminescence
[7] = growth inhibition of DIPG glioma cells, dose response, cell-based, JHH-DIPG-1, MIPE4.0, CellTiter-Glo, qHTS (AID 1347062; cut-off not given, nearly all actives have AC50 up to about 27 µM;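 on AC50: cells exposed to compound for two days before readout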); conditions: JHH-DIPG-1 viability, CellTiter-Glo ATP luminescence
[8] = growth inhibition of DIPG glioma cells, dose response, cell-based, SU-DIPG-IV, MIPE4.0, CellTiter-Glo, qHTS (AID 1347063; cut-off not given, nearly all actives have AC50 up to about 30 µM;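 further: compound exposure lasted 48 hours before the viability readout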); conditions: SU-DIPG-IV viability, CellTiter-Glo ATP luminescence
[9] = SU-DIPG-VI glioma cell viability, MIPE4.0 library, CellTiter-Glo luminescence, qHTS (AID 1347066; cut-off not given, nearly all actives have AC50 up to about 30 µM;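 further: cells exposed to compound for 48 hours before readout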); conditions: CellTiter-Glo ATP luminescence
[10] = JHH-DIPG-1 glioma cell viability, MIPE5.0 library, CellTiter-Glo luminescence, qHTS (AID 1347067); conditions: JHH-DIPG-1 glioma viability, CellTiter-Glo ATP luminescence;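 further: cells exposed to compound for 48 hours before readout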
[11] = SU-DIPG-XXV glioma cell viability, MIPE5.0 library, qHTS (AID 1347068; cut-off not given, nearly all actives have IC50 up to about 30 µM)
[12] = LFS_MB_P medulloblastoma growth inhibition, cell-based, chromothripsis tumors, cisplatin or BGB combos (AID 1671449; in the data active means inhibition above about 80%;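 further: cells exposed for 96 hours; 0% = vehicle DMSO and 100% = killing by high DMSO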); conditions: LFS_MB_P medulloblastoma cells
[13] = HDN33 neuroblastoma growth inhibition, cell-based, chromothripsis tumors, cisplatin or BGB combos (AID 1671450; in the data active means inhibition above about 80%;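 further: cells exposed to compound for four days; 0% = vehicle DMSO and 100% = cell killing by high DMSO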); conditions: HDN33 neuroblastoma cells, stronger effect = higher value
[14] = ICB984 medulloblastoma cell growth inhibition, synergistic combos for chromothripsis tumors, cisplatin or BGB combos (AID 1671451; call rule not given here;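 further: cells exposed for 96 hours before readout; 0% = vehicle DMSO and 100% = killing by high DMSO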); conditions: ICB984 medulloblastoma cells, drug combinations, stronger effect = higher value
[15] = HTB85 osteosarcoma cell growth inhibition, synergistic combos for chromothripsis tumors, BGB or cisplatin IC20 combos (AID 1671453; in the data active means inhibition above about 80%;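 further: cells exposed for 96 hours before readout; 0% = vehicle DMSO and 100% = high DMSO killing control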); conditions: HTB85 osteosarcoma cells, drug combinations, stronger effect = higher value
F380Y/beta4 = test: modulators of BK channel variants, profiling panel, selectivity assay, cell-based, U2OS BacMam, thallium flux, beta subunits (AID 1259406;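 active means thallium flux through the channel raised or lowered by more than 3 SD from vehicle-only wells, actives on both sides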;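 further: initial slope of Thallos dye fluorescence rise after thallium is added; log ratio against the mean of 0.3% DMSO vehicle wells on the same plate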); conditions: at 30 µM
[16] = target: Calcium-activated potassium channel subunit alpha-1 (Homo sapiens) + Leucine-rich repeat-containing protein 26 (Homo sapiens) (UniProt Q12791+Q2I0M4); test: as above; conditions: F380Y/Slo1WT/gamma1, at 30 µM
R275C/beta4 = test: as above; conditions: at 30 µM
[17] = system: Aerobactin synthetase IucA (Klebsiella pneumoniae); test: IucA aerobactin synthetase inhibitors, biochemical, Tocris library, absorbance (AID 1345561; call rule not given here;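 further: 100% = enzyme without compound and 0% = no enzyme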); conditions: purified IucA enzyme assay, absorbance (OD) read-out; stronger effect = lower value;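 tested at 8 µM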
[18] = viability loss in pontine glioma line – cell-based, SU-DIPG-XXV, MIPE5.0, CellTiter-Glo, qHTS, dose response (AID 1347065); conditions: CellTiter-Glo ATP luminescence;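 further: cells exposed to compound for 48 hours before ATP readout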

Sequence of Calcium-activated potassium channel subunit alpha-1 (Homo sapiens) + Leucine-rich repeat-containing protein 26 (Homo sapiens) (Q2I0M4 whole entry, looked up, one chain of several): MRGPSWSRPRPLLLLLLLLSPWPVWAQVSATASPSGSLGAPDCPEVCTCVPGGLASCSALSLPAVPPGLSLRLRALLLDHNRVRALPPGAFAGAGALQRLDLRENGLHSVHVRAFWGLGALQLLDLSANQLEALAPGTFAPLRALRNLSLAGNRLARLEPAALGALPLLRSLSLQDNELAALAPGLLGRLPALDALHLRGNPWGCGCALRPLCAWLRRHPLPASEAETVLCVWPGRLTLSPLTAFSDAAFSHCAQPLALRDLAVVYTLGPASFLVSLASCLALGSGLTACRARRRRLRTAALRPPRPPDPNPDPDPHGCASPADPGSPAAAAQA

O=P1(N(CCCl)CCCl)NCCCO1 (stereo not given)
fluorescence ratio [1]: 1.07 (inactive)
inhibition [2]: -4.09% (inactive)
inhibition [3]: 1.05% (inactive)
fluorescence ratio [4]: 0.99 (inactive)
outcome [5]: inactive
outcome [6]: inactive
outcome [7]: inactive
outcome [8]: inactive
outcome [9]: inactive
outcome [10]: inactive
outcome [11]: inactive
inhibition ([12]; at 0.5 µM, stronger effect = higher value): -6.53% (inactive) and -7.84% (inactive)
inhibition ([12]; measured here: combination with BGB IC20, at 0.005 µM): 2.32% and -13.2%
inhibition ([12]; measured here: combination with BGB IC40, at 0.005 µM): -6.39% and -22.4%
inhibition ([12]; measured here: combination with BGB IC40, at 0.05 µM): -5.95% and 13%
inhibition ([12]; measured here: combination with cisplatin, at 0.5 µM, stronger effect = higher value): -9.48% and -17.9%
inhibition ([12]; measured here: combination with cisplatin, at 5 µM, stronger effect = higher value): -25.8% and -37.1%
inhibition ([13]; BGB combo, at 5 µM): -38.1% and 11.3%
inhibition ([13]; at 0.5 µM): -28.6% (inactive) and -1.03% (inactive)
inhibition ([13]; cisplatin combo, at 5 µM): -13.9% and -0.927%
inhibition ([13]; measured here: with BGB IC20 combination, at 0.5 µM): -28.4% and 3.51%
inhibition ([13]; measured here: with cisplatin IC20 combination, at 0.5 µM): -36.3% and 6%
inhibition ([13]; single agent, at 5 µM): -28.1% and -8.82%
inhibition ([14]; BGB IC20 combo, at 0.005 µM): -3.81% and -12.8%
inhibition ([14]; BGB IC40 combo, at 0.005 µM): -4.33% and -15%
inhibition ([14]; BGB IC40 combo, at 0.05 µM): -3.91% and -28.7%
inhibition ([14]; at 0.5 µM): -31.6% (inactive) and -25.4% (inactive)
inhibition ([14]; cisplatin combo, at 0.05 µM): -7.65% and -28.7%
inhibition ([14]; cisplatin combo, at 0.5 µM): -40.7% and -25.4%
inhibition ([14]; cisplatin combo, at 5 µM): -21.7% and -28.6%
inhibition ([14]; measured here: 5 uM single agent, at 5 µM): 6.31% and -15%
inhibition ([15]; at 0.5 µM): -15.6% (inactive) and -16.2% (inactive)
inhibition ([15]; measured here: with BGB IC20, at 0.5 µM): -17.1% and -31%
inhibition ([15]; measured here: with BGB IC20, at 5 µM): -9.3% and -18.7%
inhibition ([15]; measured here: with cisplatin IC20, at 0.5 µM): -29.3% and -21%
inhibition ([15]; measured here: with cisplatin IC20, at 5 µM): -39.9% and -19.6%
inhibition ([15]; single agent, at 5 µM): 0.113% and -3.32%
log fold change Tl+ flux (F380Y/beta4): -0.0197 (inactive)
log fold change Tl+ flux [16]: 0.0114 (inactive)
log fold change Tl+ flux (R275C/beta4): 0.0832 (inactive)

N[C@@H]1C[C@H]1c1ccccc1
remaining activity [17]: 124% (inactive)
outcome [5]: inactive
outcome [6]: inactive
outcome [7]: inactive
outcome [8]: inactive
outcome [18]: inactive
outcome [9]: inactive
outcome [10]: inactive
outcome [11]: inactive

C[C@@H]1O[C@@H](O[C@H]2C[C@@H](O)[C@]3(CO)[C@H]4[C@H](O)C[C@]5(C)[C@@H](C6=CC(=O)OC6)CC[C@]5(O)[C@@H]4CC[C@]3(O)C2)[C@H](O)[C@H](O)[C@H]1O
AC50 [5]: 52.5 nM (active)
AC50 [6]: 13.2 nM (active)
AC50 [7]: 6.62 nM (active)
AC50 [8]: 14.8 nM (active)
AC50 [18]: 93.4 nM (active)
AC50 [9]: 29.6 nM (active)
AC50 [10]: 18.6 nM (active)

C=C(C)[C@H]1CN[C@H](C(=O)O)[C@H]1CC(=O)O
remaining activity [17]: 116% (inactive)

C[C@@H]1CC[C@H]2[C@@H](C)C(=O)O[C@@H]3O[C@@]4(C)CC[C@@H]1[C@]32OO4
remaining activity [17]: 94.3% (inactive)
outcome [5]: inactive
outcome [6]: inactive
outcome [7]: inactive
outcome [18]: inactive
outcome [9]: inactive
outcome [10]: inactive
outcome [11]: inactive
